The results in this text go back to PubChem BioAssay (NCI).

Among the test systems are SR leukemia; RPMI-8226 leukemia; OVCAR-8 ovarian; OVCAR-5 ovarian; OVCAR-4 ovarian; SK-OV-3 ovarian; IGROV1 ovarian; OVCAR-3 ovarian; HS 578T breast; NCI/ADR-RES ovarian; T-47D breast; BT-549 breast; MDA-MB-435 melanoma; SW-620 colon; MCF7 breast; HCT-116 colon; HCC-2998 colon; KM12 colon.
Experiment in all cases: NCI-60 one-dose screen, 48 h (100 = growth as untreated, 0 = no growth, -100 = all killed)
Details in all cases: 10 µM unless noted

This is part of a sample that, as a whole, favours compounds with a hit. Of some 83,000 tested, about 20% had one in any assay.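 The test compound was applied at a single concentration to cells in 96-well plates for 48 hours, and percent growth was recorded.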 Values without a mark were called inactive. Calls of active or inactive are those of the source. The calls were made as follows: active = growth percent below 10; inactive = the rest.

In the case of `NCCCNc1nc2ccccc2c2c(=O)c3cc(Cl)ccc3sc12`, the growth in the experiment with SR leukemia was -44.3% (active); in the experiment on RPMI-8226 leukemia, -37.9% (active); in the experiment on OVCAR-8 ovarian it was -48.4% (active); in the experiment on OVCAR-5 ovarian, -11.5% (active); in the experiment with OVCAR-4 ovarian it was 33.4%; with SK-OV-3 ovarian it was 77.6%. Besides, the growth was -1.46% (active) in the experiment with IGROV1 ovarian; -60% (active) in the experiment on OVCAR-3 ovarian; 43% in the experiment with HS 578T breast; -4.11% (active) in the experiment on NCI/ADR-RES ovarian; -6.77% (active) with T-47D breast; 83% in the experiment with BT-549 breast. The growth with MDA-MB-435 melanoma is -71.1% (active); with SW-620 colon, -90.6% (active); with MCF7 breast, -75.4% (active); in the experiment with HCT-116 colon, -92.5% (active); in the experiment with HCC-2998 colon, -75.6% (active); in the experiment with KM12 colon, -67.4% (active).

In the case of `Cn1cc(-c2csc(-c3cn(CCCN4CCOCC4)c4ccc(F)cc34)n2)c2cccnc21`, the growth in the experiment on SR leukemia is 48.4%; in the experiment on RPMI-8226 leukemia it was 34.8%; in the experiment with OVCAR-8 ovarian, 47.6%; in the experiment on OVCAR-5 ovarian, 73%; in the experiment on OVCAR-4 ovarian it was 56.6%; in the experiment with SK-OV-3 ovarian it was 80%. Further, the growth is 76.3% with IGROV1 ovarian; 77.6% in the experiment on OVCAR-3 ovarian; 46.6% in the experiment with HS 578T breast; 53.8% with NCI/ADR-RES ovarian; 41.1% in the experiment with T-47D breast; 71.6% with BT-549 breast. The growth with MDA-MB-435 melanoma was 65.3%; with SW-620 colon it was 61%; with MCF7 breast, 34.1%; with HCT-116 colon, 72.3%; with HCC-2998 colon, 65.4%; with KM12 colon, 34.3%.

For `O=C1c2cccnc2C(=O)c2c1c(C(=O)OCCc1ccccn1)c1ccccn21`, the growth in the experiment with SR leukemia is -10.9% (active); in the experiment on RPMI-8226 leukemia it was -27.2% (active); in the experiment on OVCAR-8 ovarian, -14% (active); in the experiment on OVCAR-5 ovarian, 9.08% (active); in the experiment with OVCAR-4 ovarian, 4.6% (active); in the experiment with SK-OV-3 ovarian, -66.5% (active). Further, the growth with IGROV1 ovarian is -0.716% (active); in the experiment with OVCAR-3 ovarian, -16.1% (active); in the experiment on HS 578T breast it was -28.6% (active); in the experiment with NCI/ADR-RES ovarian, -26.4% (active); in the experiment on T-47D breast it was -6.8% (active); in the experiment with BT-549 breast, -35.2% (active). For the same compound, the growth with MDA-MB-435 melanoma is -10.7% (active); in the experiment with SW-620 colon it was 2.3% (active); with MCF7 breast, -56.8% (active); with HCT-116 colon, -48.3% (active); with HCC-2998 colon, -70.3% (active); with KM12 colon it was 4.35% (active).

Turning to `Cc1ccccc1N1CCN(C(=S)c2ccccc2)CC1`, the growth in the experiment on SR leukemia is 104%; in the experiment on RPMI-8226 leukemia, 115%; in the experiment on OVCAR-8 ovarian, 96.4%; in the experiment with OVCAR-5 ovarian it was 93.4%; in the experiment with OVCAR-4 ovarian, 90.6%; with SK-OV-3 ovarian, 98.1%. Besides, the growth with IGROV1 ovarian is 57.2%; in the experiment with OVCAR-3 ovarian, 108%; with HS 578T breast it was 106%; in the experiment with NCI/ADR-RES ovarian it was 102%; in the experiment on T-47D breast it was 89.1%; in the experiment on BT-549 breast it was 88.5%. Besides, the growth was 103% with MDA-MB-435 melanoma; 98.3% in the experiment on SW-620 colon; 88.2% in the experiment on MCF7 breast; 91.9% in the experiment with HCT-116 colon; 75.3% with HCC-2998 colon; 112% in the experiment with KM12 colon.

Consider `O=C(c1c[nH]c2ccccc12)c1n[nH]c(=S)n1-c1ccc([N+](=O)[O-])cc1`, for which the growth in the experiment with SR leukemia was 92%; with RPMI-8226 leukemia it was 68.4%; in the experiment on OVCAR-8 ovarian, 97.1%; in the experiment with OVCAR-5 ovarian, 101%; in the experiment with OVCAR-4 ovarian it was 85%; in the experiment on SK-OV-3 ovarian it was 95.4%. Moreover, the growth in the experiment on IGROV1 ovarian was 73.1%; with OVCAR-3 ovarian, 95.3%; with HS 578T breast it was 92.8%; in the experiment on NCI/ADR-RES ovarian, 106%; with T-47D breast, 40.4%; in the experiment on BT-549 breast, 117%. For the same compound, the growth in the experiment with MDA-MB-435 melanoma was 104%; with SW-620 colon, 100%; in the experiment on MCF7 breast, 63.3%; with HCT-116 colon, 90.3%; with HCC-2998 colon it was 58.5%; in the experiment on KM12 colon, 67.4%.

Take `C#Cc1cccc(Nc2ncnc3cc(NC(=O)CCl)ccc23)c1`: the growth in the experiment on SR leukemia was -37.5% (active); in the experiment on RPMI-8226 leukemia it was -43.7% (active); in the experiment on OVCAR-8 ovarian, -11.7% (active); in the experiment on OVCAR-5 ovarian it was -91% (active); in the experiment on OVCAR-4 ovarian, -60.1% (active); in the experiment on SK-OV-3 ovarian it was -0.177% (active). Besides, the growth with IGROV1 ovarian was -56.6% (active); in the experiment on OVCAR-3 ovarian it was -88.7% (active); with HS 578T breast, -2.33% (active); with NCI/ADR-RES ovarian it was -28.6% (active); in the experiment with T-47D breast, -52.7% (active); in the experiment with BT-549 breast, -76.7% (active). Further, the growth was -70.8% (active) in the experiment with MDA-MB-435 melanoma; -61.6% (active) in the experiment on SW-620 colon; -50.4% (active) in the experiment on MCF7 breast; -76.3% (active) with HCT-116 colon; -88.3% (active) in the experiment with HCC-2998 colon; -74.3% (active) with KM12 colon.

Consider `COc1ccc2cc(C(=O)N3CCC([C@@H](C)C(=O)NCc4ccc5c(c4)OCO5)CC3)[nH]c2c1`, for which the growth is 62.6% [50 µM] in the experiment on SR leukemia; 47.1% [50 µM] with RPMI-8226 leukemia; 16.3% [50 µM] in the experiment with OVCAR-8 ovarian; 73.1% [50 µM] in the experiment with OVCAR-5 ovarian; 53.3% [50 µM] in the experiment with OVCAR-4 ovarian; 1.39% [50 µM] (active) in the experiment on SK-OV-3 ovarian. For the same compound, the growth with IGROV1 ovarian is 41.6% [50 µM]; in the experiment on OVCAR-3 ovarian it was 8.71% [50 µM] (active); in the experiment on HS 578T breast it was 22.9% [50 µM]; in the experiment on NCI/ADR-RES ovarian, 38.3% [50 µM]; in the experiment with T-47D breast it was 17.3% [50 µM]; in the experiment with BT-549 breast, 16% [50 µM]. Further, the growth with MDA-MB-435 melanoma is 65.9% [50 µM]; in the experiment on SW-620 colon it was 103% [50 µM]; in the experiment on MCF7 breast, 46.8% [50 µM]; in the experiment with HCT-116 colon, 33.6% [50 µM]; in the experiment with HCC-2998 colon, 83% [50 µM]; with KM12 colon, 79.1% [50 µM].

Take `CS(=O)(=O)Nc1cc(-c2ccc3ncnc(Nc4ccc(OCc5ccccn5)c(Cl)c4)c3c2)cnc1Cl`: the growth was -5.01% (active) in the experiment with SR leukemia; -50.3% (active) in the experiment with RPMI-8226 leukemia; 14.4% with OVCAR-8 ovarian; 12.5% in the experiment on OVCAR-5 ovarian; 20.9% in the experiment with OVCAR-4 ovarian; -27.1% (active) with SK-OV-3 ovarian. Besides, the growth in the experiment with IGROV1 ovarian is -30.6% (active); in the experiment on OVCAR-3 ovarian, -19% (active); in the experiment on HS 578T breast, -19.7% (active); with NCI/ADR-RES ovarian it was 77.7%; in the experiment on T-47D breast, -25.3% (active); in the experiment with BT-549 breast, -3.21% (active). For the same compound, the growth in the experiment on MDA-MB-435 melanoma is 7.34% (active); in the experiment with SW-620 colon it was 5.12% (active); in the experiment on MCF7 breast, 4.74% (active); in the experiment with HCT-116 colon, 9.28% (active); with HCC-2998 colon, 3.04% (active); in the experiment with KM12 colon, -5.09% (active).
